Shown are actives, neighbours in structure and some others; about 3.1% of the full set was active somewhere.
ABHD5-PLIN5 inh – ABHD5-PLIN5 protein interaction inhibition; Q00G26+Q8WTS1; Split G. princeps luciferase complementation, luminescence, 4 h; inhibition, % at 4 µM; 360,000 compounds, 0.78% hits; AID 602281;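 active = inhibition above the mean inhibition across every tested compound plus 3 SD, cut at about 22% in these data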;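 also: 0% = DMSO only wells and the 100% control is not disclosed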
Target sequence (Q00G26 whole entry, looked up): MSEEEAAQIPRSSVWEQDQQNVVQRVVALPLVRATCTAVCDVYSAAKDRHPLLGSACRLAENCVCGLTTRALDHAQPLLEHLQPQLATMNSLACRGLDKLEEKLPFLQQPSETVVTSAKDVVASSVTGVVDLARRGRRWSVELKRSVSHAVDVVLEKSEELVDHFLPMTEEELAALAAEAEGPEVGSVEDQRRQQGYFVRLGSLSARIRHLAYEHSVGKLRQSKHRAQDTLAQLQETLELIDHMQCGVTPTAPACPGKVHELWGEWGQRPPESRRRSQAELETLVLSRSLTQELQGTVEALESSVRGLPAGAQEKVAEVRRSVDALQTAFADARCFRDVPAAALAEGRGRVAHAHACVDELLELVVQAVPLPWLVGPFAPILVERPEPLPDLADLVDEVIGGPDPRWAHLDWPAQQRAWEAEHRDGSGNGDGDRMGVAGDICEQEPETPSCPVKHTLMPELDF
Target sequence (Q8WTS1 whole entry, looked up): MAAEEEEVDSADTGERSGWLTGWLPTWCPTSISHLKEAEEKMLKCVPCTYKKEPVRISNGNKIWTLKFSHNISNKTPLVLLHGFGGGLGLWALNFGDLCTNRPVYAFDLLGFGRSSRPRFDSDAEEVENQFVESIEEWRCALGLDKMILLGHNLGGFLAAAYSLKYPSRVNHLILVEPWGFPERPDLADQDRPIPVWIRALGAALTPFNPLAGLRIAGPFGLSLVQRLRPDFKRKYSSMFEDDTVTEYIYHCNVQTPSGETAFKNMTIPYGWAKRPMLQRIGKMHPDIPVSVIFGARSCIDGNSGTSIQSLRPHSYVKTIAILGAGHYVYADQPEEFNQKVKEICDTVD
KKLEB tox – CF airway cell cytotoxicity counter-screen; KKLEB CF airway cells viability, ATPlite luminescence, overnight; stronger effect = lower value; cells stimulated with P. aeruginosa culture filtrate; activity change (cytotoxicity), % at 5 µM; 360,000 compounds, 0.36% hits; AID 602141;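 active = corrected activity change at or below -50% at 5 µM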
Peg3 prom inh-1 – reduces Peg3 promoter-driven luciferase expression in HeLa. inhibition, % at 20 µM. HeLa PEG-Prom luciferase reporter, luminescence, overnight. 360,000 compounds, 1.7% hits;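 active = inhibition of at least 50% at 20 µM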
CF NFkB block – cystic fibrosis NF-kB activation inhibition; KKLEB NF-kB-GFP reporter, PAF-induced, GFP fluorescence overnight; 360,000 compounds, 0.86% hits; AID 588850; inhibition, % at 5 µM;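 active = at least 50% inhibition at 5 µM, scaled per plate between neutral and stimulator controls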;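 also: PAF is a Pseudomonas aeruginosa culture filtrate used as stimulus; plate controls were PAF-stimulated DMSO wells for no effect and unstimulated DMSO wells for full effect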
HIF-2a block – inhibitors of HIF-2a; 360,000 compounds, 0.72% hits; inhibition, % at 18.8 µM; AID 624352; 786-0 RCC cells HIF-2a reporter, luciferase luminescence, overnight;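 active = inhibition of the luminescence signal of 40% or more relative to plate controls, in a single-dose primary screen at 18.75 µM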
TRPM1 prom inh – MITF TRPM1 promoter inhibition in SK-MEL-5 cells. inhibition, % at 12.5 µM. AID 488899. 330,000 compounds, 0.83% hits. SK-MEL-5 TRPM1 promoter luciferase, 24 h;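 active = mean inhibition across replicates of 60% or more, whatever share of single replicates reaches that level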
Peg3 prom inh-2 – confirmation of Peg3 promoter inhibitors; AID 602417; shares compounds with Peg3 prom inh-1; 1,300 compounds, 84% hits; inhibition, % at 20 µM; HeLa PEG-Prom luciferase reporter, luminescence, overnight;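 active = at 20 µM dose, 40% or more inhibition averaged across four replicates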
* = called active by the depositor; nt = not tested or not shown; ! = a repeat was not active.

SMILES	ABHD5-PLIN5 inh	KKLEB tox	Peg3 prom inh-1	CF NFkB block	HIF-2a block	TRPM1 prom inh	Peg3 prom inh-2
CCCN1C/C(=C/c2cccc([N+](=O)[O-])c2)C(=O)/C(=C/c2cccc([N+](=O)[O-])c2)C1	14	-88*	111*	95*	26	100*	71*
COc1ccc(C[C@H]2CN3C(=NC[C@@H]3Cc3ccc(O)cc3)N2C[C@H](C)NC(=O)CCC2CCCCC2)cc1	8	-11	63*	9	-11	-4	29
Cc1nn(C)c(Cl)c1CN1CCC(CO)(CC2CCCCO2)CC1 (centres undefined)	5	1	2	1	7	0	nt
COc1ccc(-c2c(-c3cc(OC)cc(OC)c3)n(C)c3ccc(-c4ccc(S(N)(=O)=O)cc4)cc23)cc1	-11	-13	53*	39	20	6	30
Cc1ccc(N2C(=O)CC(C)(C)CC2=O)cc1Cl	-3	6	-2	-6	17	-4	nt
CCCSc1ccc2nc(-c3ccccc3)cn2c1	-3	-70*	77*	-10	69*	79*	69*
CCN1CCN(c2ccc(S(=O)(=O)N3CCOCC3)cc2NC(=O)/C=C/c2ccc([N+](=O)[O-])cc2)CC1	10	-1	70*	-29	-13	64*	75*
NS(=O)(=O)c1ccc(CCN=C(NS(=O)(=O)c2cccs2)c2ccccc2)cc1	-4	-5	3	1	16	-5	nt
COc1cccc(-c2cccc(-c3nc(C(=O)Nc4ccc(-c5ccccc5)cc4)cc4c3[C@H](CCO)N(S(=O)C(C)(C)C)C4)c2)c1 (some centres undefined)	2	-4	78*	-20	0	nt	37
Cn1c(=O)c2[nH]c(CCc3ccncc3)nc2n(C)c1=O	2	28	1	2	6	1	nt
COc1cccc(-c2cccc(-c3nc(C(=O)NCc4ccc5c(c4)OCO5)cc4c3[C@H](CCO)N(S(=O)C(C)(C)C)C4)c2)c1 (some centres undefined)	17	-12	-10	17	4	nt	nt
O=C(CN1CCCC1)Nc1ccc(-c2nc3cc(NC(=O)CN4CCCC4)ccc3o2)cc1	2	-2	71*	1	-101	58	92*
O=C(/C=C/c1ccc(F)cc1)NC(=S)NNC(=O)c1cnccn1	9	1	55*	22	-2	21	40*
Cc1cccc(C(=O)N[C@H](C(=O)Nc2nc3ccc(S(C)(=O)=O)cc3s2)C(C)C)c1	6	5	24	14	19	6	nt
COc1cccc(/C=N/Nc2ccc(C(=O)O)cc2)c1O	-4	7	101*	0	95*	105*	94*
Cc1cc(C(=O)COC(=O)C2=COCCO2)c(C)n1-c1ccccc1	-1	-19	60*	0	14	81*	72*
O=C(NCCc1ccccc1)C1CCCN1C(=O)Nc1ccc(Cl)cc1 (centres undefined)	3	11	8	-10	13	-2	nt
O=C(C[C@@H]1C/C=C\C[C@@H](Cc2ccc(F)cc2)C(=O)OCCNC1=O)NCCO	-2	5	0	11	4	2	nt
C/C(=N\NC(=O)c1nnn(-c2nonc2N)c1CN(C)c1ccccc1)c1ccccc1O	3	6	51*	12	14	12	71*
COc1ccc(/C=N\NC(=O)c2ccc(=O)[nH]n2)cc1O	2	2	1	5	28	0	nt
CCOCCCNC(=O)/C(C#N)=C/c1cc(OC)c(O)c([N+](=O)[O-])c1	0	-28	10	10	18	9	nt
OC[C@@H]1[C@@H](c2ccccc2)C(c2ccccc2)=NN1c1ccccc1	-7	-3	14	-2	11	8	nt
NS(=O)(=O)c1ccc(N=Nc2c(O)ccc3ccccc23)cc1	3	24	-55	20	-36	14	nt
Cc1ccc(S(=O)(=O)NCC(=O)NCC2CCCCC2)cc1C	6	8	7	-12	14	4	nt
NC(=O)c1nsc(C(=O)N(c2ccccc2F)C(C(=O)NCc2ccccc2)c2ccc(O)cc2)c1N (centres undefined)	15	-54*	75*	90*	32	-1	57*
SMILES	ABHD5-PLIN5 inh	KKLEB tox	Peg3 prom inh-1	CF NFkB block	HIF-2a block	TRPM1 prom inh	Peg3 prom inh-2
CCOc1ccc(-n2c(C)c(C(=O)O)c3cc(OC)ccc32)cc1	-9	2	-4	36	3	-12	nt
Cc1cc(C)c2c(N)c(C(=O)Nc3ncc(C)s3)sc2n1	-7	-69*	101*	-4	87*	88*	89*
COc1cccc(Nc2nc(C(N)Cc3ccccc3)cs2)n1 (centres undefined)	-12	-12	89*	11	-5	nt	96*
CCCOc1ccc(NC(=O)CC2C(=O)N(CC)C(=S)N2CCCN2CCN(Cc3ccccc3)CC2)cc1 (centres undefined)	9	-15	76*	-12	8	73*	80*
C=CCn1c(SCC(=O)c2[nH]c(C)c(C(=O)OCC)c2C)nc2scc(-c3ccc(OC)c(OC)c3)c2c1=O	-3	-42	86*	56*	9	102*	11
CC1=NN(C(=O)c2ccc(Cn3cc(Br)c([N+](=O)[O-])n3)o2)C(O)(C(F)(F)F)C1 (centres undefined)	-4	-15	26	7	11	4	nt
CC(=O)Nc1cc([N+](=O)[O-])ccc1N1CCOCC1	-1	5	4	23	14	-1	nt
COC(=O)c1cc(C(=O)OC)n(Cc2ccc(F)cc2)c1C	3	9	21	0	3	-13	nt
N#CC1=C(N)N2C(=C(C#N)C13CCCC3)Nc1ccccc12	7	4	-6	4	-38	1	nt
O=c1[nH]c(=O)n(C2OC(CO)C(O)C2O)cc1F (centres undefined)	4	-11	75*	11	5	-13	75*
COc1cc(NC(=O)c2nccn2C)cc(C(=O)Nc2cccc(C(F)(F)F)c2)c1	9	-7	53*!	8	-24	36	33
Cn1cccc1-c1cc(C(=O)N/N=C/c2cc(Br)ccc2O)[nH]n1	0	7	58*	4	3	62*	62*
O=C(N/N=C/c1cn(-c2ccccc2)nc1-c1cccs1)c1ccccc1F	0	2	-35	-33	-146	-35	nt
CCCS(=O)(=O)NC(=O)C1(C)CCN(C(=O)c2cccnc2Oc2ccccc2)C1 (centres undefined)	4	9	8	-7	7	nt	nt
COc1cc(NC(=O)c2cccc(C)c2)ccc1NC(=O)c1cc2ccccc2o1	-1	-34	60*	43	12	42	50*
C#CCNC(=O)C1=C[C@H](C)[C@@H](CCCO)[C@H](OCC)O1	9	-2	1	1	11	5	nt
COc1cccc(C(=O)c2sc(NC(C)C)nc2N)c1	-5	-3	105*	78*	-93	4	76*
